For one assay, the target named is Albumin (Bos taurus) (UniProt P02769). The assay is described as follows: bovine serum albumin binders on microarray, profiling panel, artefact control for SMM control protein annotation, biochemical, small-molecule microarray, Alexa647 label, 635/667 nm fluorescence (AID 1118).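 Note: score merges 667 nm emission intensity and signal-to-noise per printed compound spot.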 The following applies: BSA-A647 binding, fluorescence 635 nm, higher = more signal.
Assay [1] is described as follows: small-molecule microarray binders of probe aXIP, primary screen, biochemical, NeuroSMM set, 635/667 nm fluorescence (AID 1119).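 Note: probe is the protein aXip251-270 applied at 1 µg/mL to compound-printed slides; binding of probe to printed compounds measured as 667 nm fluorescence plus signal to noise.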 Particulars: higher = more signal, called active from +8 up or from −8 down.
A short description of assay [2]: small-molecule binders of probe aNOTCH3, primary screen, biochemical, small-molecule microarray, 635/667 nm fluorescence (AID 1120).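 Note: probe is a biotin-tagged antibody raised against NOTCH3 rather than NOTCH3 protein; score merges spot fluorescence near 667 nm with spot signal to noise.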 Particulars: higher = more signal.
Assay [3] is described as follows: small-molecule binders of probe aNOTCH2, primary screen, biochemical, small-molecule microarray, 635/667 nm fluorescence (AID 1121).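 Note: score merges feature fluorescence read at 667 nm with its signal to noise.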 Particulars: higher = more signal.
The target of assay [4] is Carbonic anhydrase 2 (Homo sapiens) (UniProt P00918). The assay can be described thus: CAII small-molecule binders, profiling panel, biochemical, small-molecule microarray, Alexa647-labelled CAII (AID 1122). The following applies: CAII-A647 binding fluorescence, higher = more signal.
Assay [5] in a line: COS7 lysate on small-molecule microarray, probe aHis, 635 nm (AID 1123).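 Note: z-score combines 667nm fluorescence intensity with signal-to-noise per printed compound spot.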 The following applies: COS7 cell lysate, fluorescence, higher = more signal.
A short description of assay [6]: compound binding in COS7 lysate, probe aLAP1, primary screen, cell lysate, small-molecule microarray (AID 1124).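 Note: lysate comes from COS7 cells expressing LAP1 and is applied at 0.3 µg/mL; score merges spot fluorescence near 667 nm with signal-to-noise over triplicate slides.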 Particulars: probe aLAP1, fluorescence, higher = more signal.
For another assay, the system named is Sam68 (KHDRBS1). The assay is described as follows: Sam68 small-molecule binders, primary screen, biochemical, small-molecule microarray, 635 nm fluorescence (AID 1125).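 Note: score merges 667 nm channel intensity with signal to noise over triplicate slides.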 The following applies: small-molecule microarray binding, higher = more signal.
For assay [7], the system named is Chordin-like protein 2 (CHRDL2). The assay is described as follows: CHRDL2 small-molecule binders, primary screen, biochemical, small-molecule microarray, 635 nm fluorescence (AID 1126).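 Note: printed compound slides probed with Chrdl2 protein at 4 µg/mL for 1 h at 4 C; score merges 667 nm emission intensity with signal to noise over three replicate slides.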 The following applies: small-molecule microarray binding, fluorescence 635 nm; higher = more signal.
Assay [8] addresses Concanavalin-A (Canavalia ensiformis) (UniProt P02866). The assay is described as follows: ConA small-molecule binders, primary screen, artefact control for SMM control protein annotation, biochemical, small-molecule microarray, Alexa647 label, 635 nm (AID 1127).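 Note: z combines 667 nm emission intensity with signal-to-noise across three replicate slides.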 Particulars: ConA-A647 binding fluorescence, higher = more signal.

Activity calls are given as the source filed them.

Concanavalin-A (Canavalia ensiformis), sequence (P02866 whole entry, looked up): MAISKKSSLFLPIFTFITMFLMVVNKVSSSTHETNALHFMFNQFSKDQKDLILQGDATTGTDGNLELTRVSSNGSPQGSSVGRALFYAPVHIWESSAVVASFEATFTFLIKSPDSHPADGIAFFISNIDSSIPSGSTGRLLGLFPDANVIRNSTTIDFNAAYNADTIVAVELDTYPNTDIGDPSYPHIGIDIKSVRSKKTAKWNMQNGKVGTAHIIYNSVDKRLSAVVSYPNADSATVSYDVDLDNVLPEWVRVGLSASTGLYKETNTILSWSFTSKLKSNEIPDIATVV
Albumin (Bos taurus), sequence (P02769 whole entry, looked up): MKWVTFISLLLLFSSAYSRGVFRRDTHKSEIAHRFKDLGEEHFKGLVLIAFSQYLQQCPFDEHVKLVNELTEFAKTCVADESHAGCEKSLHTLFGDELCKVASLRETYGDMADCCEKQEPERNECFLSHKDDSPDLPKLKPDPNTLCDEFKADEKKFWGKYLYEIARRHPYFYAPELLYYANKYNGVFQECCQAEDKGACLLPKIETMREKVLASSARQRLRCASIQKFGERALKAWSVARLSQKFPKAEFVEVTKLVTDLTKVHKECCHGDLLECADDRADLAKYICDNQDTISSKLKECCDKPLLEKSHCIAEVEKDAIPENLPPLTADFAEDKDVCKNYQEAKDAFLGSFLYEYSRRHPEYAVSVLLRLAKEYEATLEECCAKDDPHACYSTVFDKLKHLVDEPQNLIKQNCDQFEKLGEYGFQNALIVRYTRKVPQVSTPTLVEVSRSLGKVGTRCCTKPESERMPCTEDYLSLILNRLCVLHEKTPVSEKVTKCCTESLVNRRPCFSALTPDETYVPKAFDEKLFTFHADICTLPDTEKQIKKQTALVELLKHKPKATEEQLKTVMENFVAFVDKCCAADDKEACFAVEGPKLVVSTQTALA

Take `CN(C)C(=O)[C@]1(Cc2ccccc2)N=C(c2ccc(OCCCO)cc2)O[C@@H]1c1ccccc1`: the composite z-score with Albumin (Bos taurus) was 0.62; in [2], -0.046; in assay [3], -0.0531; in assay [4], 0.687; in [5], 2.68; in assay [6], 0.429. Besides, the composite z-score with Sam68 (KHDRBS1) is 0.978; in assay [7], -1.01; in [8], 0.915. Further, in [1], the composite Z-score is 0.572 (inactive).
As for `COc1cc(OC)c(C(O)C2C=CC3C(=O)N(c4ccccc4)C(=O)C3N2Nc2ccccc2F)cc1Br` (stereo not given), the composite z-score with Albumin (Bos taurus) was 0.89; in assay [2], 0.378; in assay [3], -0.0664; in assay [4], 0.693; in assay [5], 2.91; in assay [6], 0.408. Moreover, the composite z-score in the assay with Sam68 (KHDRBS1) is 1.34; in assay [7] it was -0.577; in [8], 1.1. Moreover, the composite Z-score in assay [1] is 0.476 (inactive).
Consider `COC(=O)[C@H](Cc1ccc(O)cc1)N1CC2=CCCC=C[C@@H]2[C@H]1[C@H](O)Cc1ccccc1`, for which the composite z-score is 0.293 in the assay with Albumin (Bos taurus); -0.0319 in assay [2]; -0.0772 in [3]; 0.669 in [4]; 0.16 in assay [5]; -0.0126 in assay [6]. Further, the composite z-score was -0.163 in the assay on Sam68 (KHDRBS1), 0.706 in assay [7] and 0.295 in assay [8]. In addition, in assay [1], the composite Z-score was -0.223 (inactive).
In the case of `CC(C)C(=C=CC[C@@H](O)c1ccccc1OCCO)C[C@@H](O)c1cc(Cl)cc(Cl)c1O`, the composite z-score was 0.77 in the assay with Albumin (Bos taurus); 0.156 in assay [2]; -0.147 in assay [3]; 0.68 in assay [4]; 1.76 in assay [5]; 0.632 in assay [6]. In addition, the values for the composite z-score (with Sam68 (KHDRBS1); in assay [7]; in assay [8]) were 1.26, 0.784 and 0.612, respectively. The composite Z-score in [1] is -0.235 (inactive).
`C=C(COC)/C(=C/C[C@H](OC(=O)c1ccncc1)c1cccc(OCCO)c1)c1cnc2ccccc2c1`: the composite z-score with Albumin (Bos taurus) was 0.671; in assay [2], 0.279; in [3], -0.0681; in assay [4] it was 0.855; in assay [5], 1.21; in assay [6], 0.444. Besides, the composite z-score was 1.3 in the assay on Sam68 (KHDRBS1), 1.23 in assay [7] and 1.09 in assay [8]. In assay [1], the composite Z-score was 1.56 (inactive).
Regarding `C=CCOC(=O)[C@H]1[C@@H]2C(=O)O[C@@H](c3ccccc3)[C@@H](c3ccccc3)N2[C@@H](c2ccc(OCCOC(=O)[C@H]3C[C@H]4C(=O)NCC(=O)N4[C@H]3c3ccc(O)cc3)cc2)[C@]12C(=O)Nc1ccc(I)cc12`, the composite z-score in the assay with Albumin (Bos taurus) is 0.163; in assay [2], -0.0647; in assay [3], -0.104; in [4] it was 0.0742; in [5], 0.737; in assay [6] it was 0.0174. The composite z-score was determined as 0.503 in the assay with Sam68 (KHDRBS1), 0.677 in [7] and 1.13 in [8]. The composite Z-score in [1] is -0.0149 (inactive).
Turning to `COc1ccc(CC[C@H](O)c2cccc(OCC(=O)OC(C)(C)C)c2)cc1`, the composite z-score was 0.625 with Albumin (Bos taurus); -0.0014 in assay [2]; -0.0876 in assay [3]; 0.29 in [4]; 1.34 in [5]; 0.341 in assay [6]. The composite z-score amounted to 1.33 in the assay on Sam68 (KHDRBS1), 0.723 in [7] and 1.2 in [8]. In addition, in assay [1], the composite Z-score was 0.0178 (inactive).
Turning to `NCCCC[C@@H]1NC(=O)[C@H]2C[C@@H](C(=O)NCc3ccc(F)cc3)[C@@H](c3cccc(OCCO)c3)N2C1=O`, the composite z-score was -0.364 with Albumin (Bos taurus); 0.156 in assay [2]; -0.0995 in [3]; 0.549 in assay [4]; 1.46 in [5]; 0.251 in assay [6]. Besides, the composite z-score worked out at 1.3 in the assay on Sam68 (KHDRBS1), 1.47 in assay [7] and 0.701 in [8]. Moreover, the composite Z-score in [1] is 0.125 (inactive).
